High-throughput results: PubChem BioAssay, National Center for Advancing Translational Sciences (NCATS)
Most compounds without a hit are left out; they make up all but 3.4% or so of the library.
VDR inhibitor – blocks the human vitamin D receptor; VDR-SRC2-3 peptide fluorescence polarization, 2 h; AID 504847; P11473; Potency, µM, without a hit: max response, negative = inhibition, usual class: inhibitors; hit rate 0.93% among 400,000; further: on the % scale 0 is the no-effect control and ±100 the full control effect
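Compounds are added to VDR with labelled SRC2-3 coactivator peptide and held 2 h at room temperature. Inhibition of the VDR–peptide interaction is then read as a change in fluorescence polarization.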
GLS inh – inhibitors of human glutaminase (GLS); GLS enzymatic activity, qHTS titration; Potency, µM (highest dose often 45.5 µM), for the others: top-dose activity change, negative = inhibition, most hits filed as inhibitors; hit rate 0.21% among 410,000; further: on the % scale 0 is the no-effect control and ±100 the full control effect
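hKGA in 45 mM KH2PO4 pH 8.2, 0.02% Tween-20 with pin-transferred compounds; 1 mM L-glutamine (stock) plus glutamate oxidase/HRP/Amplex Red coupling added. Fluorescence read initially and after 30 min at RT.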
PLK1 PBD block – PLK1 (human) polo-box domain binding inhibition; Plk1 PBD binding of FITC phosphopeptide, fluorescence polarization; Potency, µM, without a hit: max response, negative = inhibition, actives largely listed as inhibitors; hit rate 2.8% among 360,000; AID 720504; further: series mostly up to about 57 µM; on the % scale 0 is the no-effect control and ±100 the full control effect; nearly all actives have a fitted effect of over 65% in size
Target sequence (P53350 whole entry, looked up, the tested form may be a part): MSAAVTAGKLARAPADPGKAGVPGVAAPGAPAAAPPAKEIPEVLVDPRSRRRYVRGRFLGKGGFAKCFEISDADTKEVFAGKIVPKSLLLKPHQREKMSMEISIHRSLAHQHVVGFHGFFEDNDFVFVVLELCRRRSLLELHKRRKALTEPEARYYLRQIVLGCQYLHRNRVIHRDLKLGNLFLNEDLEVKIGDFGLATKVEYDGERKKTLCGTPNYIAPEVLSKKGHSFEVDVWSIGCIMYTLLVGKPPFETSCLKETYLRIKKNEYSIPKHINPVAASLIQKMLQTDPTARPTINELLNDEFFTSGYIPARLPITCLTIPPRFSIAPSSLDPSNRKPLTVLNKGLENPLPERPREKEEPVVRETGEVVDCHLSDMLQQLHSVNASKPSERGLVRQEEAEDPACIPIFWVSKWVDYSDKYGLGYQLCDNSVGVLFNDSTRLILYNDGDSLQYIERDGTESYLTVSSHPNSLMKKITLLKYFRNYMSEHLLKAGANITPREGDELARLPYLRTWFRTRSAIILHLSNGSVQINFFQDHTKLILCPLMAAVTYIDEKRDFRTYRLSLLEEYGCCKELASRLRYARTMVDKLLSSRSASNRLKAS
KAT2A inh – blocks human GCN5L2 histone acetyltransferase; GCN5L2 HAT assay, ThioGlo1 CoA-SH fluorescence; AID 504327; Q92830; Potency, µM (highest dose often 58.9 µM), without a hit: at the highest dose activity change, negative = inhibition, most hits filed as inhibitors; hit rate 0.21% among 390,000; further: on the % scale 0 is the no-effect control and ±100 the full control effect
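GCN5L2 (20nM final) in 50mM HEPES, 0.1mM EDTA pH 7.5, 0.01% Tween-20 was preincubated 15 min at room temperature with compound, then given ThioGlo1 (50uM), H3(1-25) peptide (75uM) and acetyl-CoA (70uM); CoA-thiol fluorescence (Ex340/Em540) was read at 0 and 20 min.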
PKM2 act – PKM2 (human) enzyme activation. AID 1631. Potency, µM (doses to about 57.5 µM), for inactives: at the highest dose activation, usual class: activators. purified PKM2, Kinase-Glo ATP luminescence, activation; response scale: 0% is enzyme alone, no compound. P14618. hit rate 0.34% among 260,000; further: on the % scale 0 is the no-effect control and ±100 the full control effect; nearly all actives have a fitted effect of over 55% in size
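Kinase-Glo luminescence reports ATP generated from ADP (0.1 mM) and PEP (0.5 mM) by purified hPK-M2 after 1 h at room temperature, pH 7.2 imidazole buffer; intermediate enzyme activity allows detecting inhibitors and activators.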
Mito fusion act – blocks mitochondrial division or promotes mitochondrial fusion; Potency, µM (series often up to 46.1 µM), for the others: at the top dose growth rescue (activation), most hits filed as activators; hit rate 0.23% among 320,000; S. cerevisiae fusion-defective mutant growth rescue, CellTiterGlo 48 h; further: % of control where 0% means no effect; nearly all actives have a fitted effect of over 45% in size
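Yeast fusion mutant, YPEG (non-fermentable carbon), compound, 48 h at 37C non-permissive; CellTiterGlo added, 10 min RT, luminescence read. Rescued growth = division inhibition.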
Starred values were filed as active, the others as inactive; ? = inconclusive; · = no result given; [ ] = another dose, or the depositor's remark. The call rests on the fitted dose curve; in most records, active means well fitted curve in the direction sought with a large enough effect; inconclusive means small, poorly fitted or top-dose-only effect, or another doubt; inactive means no such curve, though single readings can be large; an effect the other way counts as inactive or inconclusive. Potency means the concentration at half of the fitted maximal effect.

SMILES	VDR inhibitor	GLS inh	PLK1 PBD block	KAT2A inh	PKM2 act	Mito fusion act
O=C1CC(SC(=S)C2CCCC2=O)C(=O)N1 (stereo not drawn)	·	-14%	13µM*	·	·	·
C#CCOc1ccc(C2C(C(=O)OC)=C(C)NC3=C2C(=O)c2ccccc23)cc1OCC (stereo not drawn)	-4%	7%	·	-4%	·	·
CN(C(=O)COC(=O)c1ccc2c(c1)NC(=O)CS2)C1CCS(=O)(=O)C1 (stereo not drawn)	-7%	0%	-18%	-4%	0%	1%
O=C(CSc1ccccc1C(=O)O)NC1CCCCCC1	20%	-1%	-1%	-1%	0%	-7%
O=C1CCc2cc(S(=O)(=O)Nc3cccc(F)c3)cc3c2N1CC3	1%	1%	10%	-6%	·	11%
O=C(CCl)N1c2ccccc2SCC1c1ccccc1 (stereo not drawn)	?	-4%	3µM*	-3%	-1%	1%
O=C(/C=C/c1ccccc1Cl)NC1CCS(=O)(=O)C1 (stereo not drawn)	?	?	3.8µM*	33%	-1%	2%
Cc1nc(-c2cccc(S(=O)(=O)N3CCOCC3)c2)cs1	?	11%	9.5µM*	-19%	0%	-5%
COc1ccccc1N1CCN(S(=O)(=O)c2c(C(=O)N3CCOCC3)c(C)n(C)c2C)CC1	?	-14%	3.4µM*	-1%	·	6%
Cn1c(O)c(N=NC(=O)C2COc3ccccc3O2)c2ccccc21 (stereo not drawn)	-21%	-1%	27µM*	-8%	3%	9%
NC(=O)CC(NSc1ccccc1[N+](=O)[O-])C(=O)O (stereo not drawn)	?	23%	3.8µM*	-1%	3%	25%
O=C(NNC(=O)c1ccccc1-n1cccc1)c1cccnc1	·	25%	1%	·	·	·
CC1=C(C(=O)O)N2C(=O)C(NC(=O)c3ccc(F)cc3)C2SC1 (stereo not drawn)	-19%	-3%	24µM*	-21%	·	2%
O=C(O)c1cc(O)c2c(c1)[C@@H]([C@H]1c3cc(C(=O)O)cc(O)c3C(=O)c3c(O[C@@H]4O[C@H](CO)[C@@H](O)[C@H](O)[C@H]4O)cccc31)c1cccc(O[C@@H]3O[C@H](CO)[C@@H](O)[C@H](O)[C@H]3O)c1C2=O	-20%	1.8µM*	2.7µM*	0.63µM*	·	·
Cc1ccc(C2C(C=Nc3c(C)n(C)n(-c4ccccc4)c3=O)=C(c3ccccc3)Oc3ccccc32)cc1 (stereo not drawn)	-12%	-20%	21µM*	-3%	3%	6%
C=CCNC(=O)N1CCc2nc(COc3ccccc3)c3c(c2C1)CO[C@@H](C)C3	·	·	·	·	2%[11.5 µM]	·
Cc1ccc(C(=O)N/C(=C/c2ccc(C(C)C)cc2)C(=O)NCCCN2CCOCC2)cc1	-8%	4%	4%	-1%	-8%	1%
COc1c(C)cc(C(=O)C2CCCN(C(=O)CCc3scnc3C)C2)cc1C (stereo not drawn)	3%	9%	-2%	-25%	5%	-2%
CCOc1ncccc1C(=O)OCC(=O)c1ccc(F)cc1	?	-18%	17µM*	-6%	-7%	-8%
CCCCC(NC(=O)COc1cc2c(c3oc(=O)cc(C)c13)CCC(C)(C)O2)C(=O)O (stereo not drawn)	10%	5%	-11%	35µM*	·	16%
Cc1ccc(S(=O)(=O)N2CCc3ccccc3C2)cc1	-25%	-5%	2%	-15%	-2%[11.5 µM]	1%
Cn1c(CO)nc2cc(N)ccc21	3%	8%	-10%	-12%	6%	2%
C[C@H]1C=CC(=O)C[C@H]1c1c(F)cccc1Cl	-7%	·	·	·	·	·
C=CCOC(=O)N[C@H](/C(C(=O)OC)=C(\C)NCc1ccccc1)c1ccc(C)cc1	-3%	·	·	·	·	·
Cn1c(=O)c2c(ncn2CC(=O)N2CCN(S(=O)(=O)c3ccc(F)cc3)CC2)n(C)c1=O	2%	-8%	0%	0%	·	-4%
SMILES	VDR inhibitor	GLS inh	PLK1 PBD block	KAT2A inh	PKM2 act	Mito fusion act
CC1C(=O)NN=C1C(=O)N/N=C/c1ccco1 (stereo not drawn)	-21%	-4%	27µM*	-4%	-17%	-5%
Cc1ccc(C)n1-c1sc2c(c1C(=O)O)CCCC2	-14%	6%	17µM*	?	1%	7%
CCCN(CC(=O)Nc1ccccc1C)C(=O)COC(=O)CSc1ccc([N+](=O)[O-])cc1	?	0%	19µM*	4%	·	-2%
Cc1ccc(-c2[nH]ncc2CNCc2ccc(CN(C)C)cc2)cc1	-15%	·	·	·	·	·
CC(=O)Nc1ccc(/C(C)=N/Nc2nc(N3CCOCC3)nc(N3CCOCC3)n2)cc1	?	2%	30µM*	-16%	-8%	-6%
COC(=O)c1ccc(NC(=O)N2CCC(CN3CCc4ccccc4C3)CC2)cc1	21%	-12%	·	-3%	·	·
Nc1[nH]c(C(=O)c2ccccc2)c(-c2ccncc2)c1C(=O)NCc1ccc(Cl)cc1	·	6%	-1%	·	·	·
Cc1ncc(CN2CCCC(C(=O)Nc3ccc(-c4cccc(F)c4)cc3)C2)n1C (stereo not drawn)	-10%	-2%	-8%	2%	-6%	-3%
COC(=O)N1[C@H]2CC[C@@]3(C)C=C(C)O[C@]1(C)C3c1ccccc12	-3%	·	·	·	·	·
CCOC(=O)CNC(=O)CSc1nnc(-c2ccco2)n1N	15%	-1%	0%	-3%	-13%	-2%
O=C(Cn1cccc1C(=O)c1ccccc1)NCCc1ccc(Cl)cc1	-17%	3%	24µM*	-3%	·	3%
COc1ccc(CN(C)C(=O)Cn2cc(C)c(=O)[nH]c2=O)cc1OC	-27%	-3%	27µM*	·	·	·
CCN(CC)S(=O)(=O)c1ccc(C(O)=C(C#N)c2nc3ccccc3n2C)cc1	14%	5%	-3%	·	·	·
CCOc1cccc(N)c1	-23%	-7%	-2%	-10%	·	4%
Cc1cccc(C)c1NC(=O)N1CCC(C(=O)c2ccc(F)cc2)CC1	-3%	-29%	-9%	3%	·	0%
O=C1NC(=O)/C(=C/c2cccc3ccccc23)S1	6%	21%	27µM*	-8%	0%	8%
O=S(=O)(NC1CCC(CNS(=O)(=O)c2c(F)cccc2F)CC1)c1ccc2c(c1)OCCO2 (stereo not drawn)	·	·	·	-1%	·	-4%
